Reference: PubChem BioAssay AID651603 (National Center for Advancing Translational Sciences (NCATS), 2012)
Activity calls are given as the source filed them.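 How the source made its calls: active means inhibition of at least 50% at 50 µM, meaning an activity change of -50% or lower; inconclusive means inhibition above 30% but under 50% at 50 µM; inactive means inhibition of 30% or less at 50 µM.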

Assay: qHTS Assay for Iinhibitors of HIV-1 Budding by Blocking the Interaction of PTAP/TSG101: Hit Validation in Viral Budding Asaay
Settings: HeLa pNL4-3 HIV-1 budding, supernatant RT activity, 18 h; at 50 µM (top of the series)
Source text: Stages of the HIV-1 replication cycle, specifically virus assembly and release, provide underexploited targets for the development of novel antiviral inhibitors. The late stages of HIV-1 replication are mediated by the Gag precursor protein, Pr55Gag. Expression of Pr55Gag is both necessary and sufficient for the production of virus-like particles from Gag-expressing cells. The Gag protein hijacks key host proteins involved in endocytic machinery of the host cell to promote endosomal processing and viral budding. The budding process requires a direct interaction between a […] (PTAP) motif in the p6 domain of Gag and the cellular endosomal sorting protein known as Tsg101. In this way, the Gag PTAP motif promotes the host cells to recruit viral particles to the plasma membrane where the new viral particles are released, effectively turning the host cells into viral factories. A fluorescence anisotropy assay has been developed to quantitatively measure the PTAP-Tsg101 interaction which can be used to screen for inhibitors of this interaction. In this hit validation assay the readout is the release of reverse transcriptase (RT) activity into the medium of HeLa cells transfected with the full-length HIV-1 molecular clone pNL4-3. RT release from virus-producing cells occurs upon budding of virus from the cell surface. Small molecules that block the PTAP/Tsg101 interaction will reduce RT release. HeLa cells will also be transfected with a luciferase expression vector; compounds that are cytotoxic will reduce luciferase expression. NIH Molecular Libraries Probe Production Network [MLPCN] NIH Chemical Genomics Center [NCGC] MLPCN Grant: 1 R03 MH087464-01A1 PI Name: Dr. Eric Freed, NCI
Virus producing cells were treated with 12.5, 25 & 50 uM of each compound and 18 hr after treatment virus supernatant was collected from the cells. Reverse transcriptase (RT) activity in the virus supernatant is then measured.

| Structure (SMILES) | activity change, negative = inhibition |
| --- | --- |
| CN1CCc2c(sc(NC(=O)CSc3ccc(F)cc3)c2-c2nc3ccccc3s2)C1 | -59.8% (active) |
| COc1cccc2c1C(=O)c1c(O)c3c(c(O)c1C2=O)CC(O)(C(=O)CO)CC3OC1CC(N(C)C)C(O)C(C)O1 (centres undefined) | -84% (active) |
| COc1cccc(C(=O)c2sc3nc(-c4ccccc4)cc(C(F)(F)F)c3c2N)c1 | -91.8% (active) |
| O/C=c1\ccc2cccc3nc(C(F)(F)F)nc1c23 | -89.5% (active) |
